The text below walks through data of the antibiotic and cytotoxicity screens of Wong et al. (2023).

Out of some 39,000 compounds screened, about 1,500 (3.8%) were called active. The entries come from a sample that favours actives as a whole.

The assay relates to HSkMC (human skeletal muscle cells). Nature of the assay: cytotoxicity call (relative viability < 0.9). The note with it: 10 µM.
`C[C@@H]1CCCCO[C@H](CN(C)Cc2ccc(C(F)(F)F)cc2)[C@@H](C)CN([C@@H](C)CO)C(=O)c2cc(NC(=O)Nc3ccc(C(F)(F)F)cc3)ccc2O1`: the cytotoxicity call is “inactive”.

On to `O=C(O)CC[C@H]1CCCCN1`, for which the cytotoxicity call is “inactive”.

Take `Cc1noc(C)c1S(=O)(=O)Nc1ccc2c(c1)C(=O)N([C@H](C)CO)C[C@@H](C)[C@@H](CN(C)CC1CCCCC1)OCCCC[C@@H](C)O2`: the cytotoxicity call is “inactive”. Turning to `C[C@H]1CCCCO[C@H](CN(C)C(=O)c2ccccc2)[C@@H](C)CN([C@@H](C)CO)C(=O)c2cc(NC(=O)Nc3ccc4c(c3)OCO4)ccc2O1`, the cytotoxicity call was “inactive”. Next, `C[C@H]1CN([C@@H](C)CO)C(=O)c2cccc(NC(=O)Nc3ccccc3)c2O[C@H]1CN(C)S(C)(=O)=O`: “inactive”.

As to `C[C@@H]1CCCCO[C@@H](CN(C)Cc2ccccc2)[C@@H](C)CN([C@@H](C)CO)C(=O)c2cc(NC(=O)Nc3cccc4ccccc34)ccc2O1`, the cytotoxicity call was “inactive”. In the case of `COc1ccc(C#Cc2cnc3c(c2)C(=O)N([C@@H](C)CO)C[C@@H](C)[C@H](CN(C)CC2CCOCC2)O3)cc1`, the cytotoxicity call is “inactive”. Next, `COc1cccc(S(=O)(=O)Nc2ccc3c(c2)[C@@H]2C[C@H](CC(=O)NCc4ccccc4F)O[C@H](CO)[C@@H]2O3)c1`: “inactive”; `C[C@@H]1CN([C@H](C)CO)C(=O)c2cccc(NC(=O)Nc3ccc(C(F)(F)F)cc3)c2O[C@@H]1CN(C)C(=O)Nc1ccccc1`: “active”. Turning to `C[C@@H]1CN([C@@H](C)CO)C(=O)c2cc(NS(C)(=O)=O)ccc2O[C@@H]1CN(C)S(=O)(=O)c1ccccc1`, the cytotoxicity call is “inactive”. The value for `O=C(C[C@H]1CC[C@@H]2[C@H](COC[C@@H](O)CN2S(=O)(=O)c2cccc(F)c2)O1)NCCCN1CCOCC1` was “inactive”. Turning to `Cc1noc(C)c1NC(=O)N(C)C[C@@H]1OCCCC[C@@H](C)Oc2ccc(NS(=O)(=O)c3ccc(Cl)cc3)cc2C(=O)N([C@H](C)CO)C[C@@H]1C`, the cytotoxicity call is “inactive”. Next, `C[C@@H]1CN([C@@H](C)CO)C(=O)Cc2cc(NC(=O)Nc3ccc(F)cc3)ccc2O[C@H]1CN(C)CC1CCCCC1`: “inactive”; `C[C@@H]1CN([C@@H](C)CO)C(=O)c2cc(NC(=O)Nc3ccc(C(F)(F)F)cc3)ccc2O[C@@H]1CN(C)CC1CCCCC1`: “active”; `C[C@H]1CCCCO[C@@H](CN(C)C(=O)NC2CCCCC2)[C@@H](C)CN([C@@H](C)CO)C(=O)c2cc(NC(=O)Nc3ccc(C(F)(F)F)cc3)ccc2O1`: “inactive”. Next, `CNc1ncnc2c1ncn2[C@@H]1O[C@H](CO)[C@@H](O)[C@H]1O`: “inactive”. For `CC(C)C(=O)Nc1cccc(Cl)c1`, the cytotoxicity call is “inactive”. The value for `COc1ccc(OCC(=O)NCC(=O)O)cc1` was “inactive”; that for `COc1ccc2c3c([nH]c2c1)[C@@H](CO)N(Cc1ccc(cc1)Cl)C[C@]13CCN(CC1)Cc1ccccc1` was “active”; that for `C[C@@H]1CN([C@@H](C)CO)C(=O)c2c(c3ccccc3n2C)-c2ccccc2CO[C@@H]1CN(C)Cc1ccccc1C(F)(F)F` was “active”. Next, `Cc1noc(C)c1NC(=O)N(C)C[C@H]1OCCCC[C@@H](C)Oc2ccc(NC(=O)c3ccccc3)cc2C(=O)N([C@@H](C)CO)C[C@H]1C`: “inactive”. Take `O=C(C[C@@H]1C=C[C@H](NC(=O)CN2CCOCC2)[C@@H](CO)O1)NC1CCCCC1`: the cytotoxicity call was “inactive”. Next, `CCC(=O)Nc1ccc2c(c1)OC[C@H](C)N(C(=O)CN1CCOCC1)C[C@@H](C)[C@@H](OC)CN(C)C2=O`: “inactive”. On to `COc1ccc2c3c([nH]c2c1)[C@H](CO)N(Cc1ccc(cc1)Cl)C[C@]13CCN(CC1)Cc1ccccc1`, for which the cytotoxicity call is “active”. Next, `C[C@H](CO)N1C[C@H](C)[C@H](CN(C)Cc2ccc(-c3ccccc3)cc2)Oc2ccc(NS(=O)(=O)c3cccs3)cc2C1=O`: “inactive”. Next, `O=C(C[C@H]1CC[C@@H]2[C@H](COC[C@H](O)CN2S(=O)(=O)c2ccc(Cl)cc2)O1)NCCN1CCCC1`: “inactive”. Next, `C[C@@H]1CN([C@H](C)CO)C(=O)c2cc(NS(=O)(=O)c3ccc(F)cc3)ccc2O[C@@H]1CN(C)Cc1ccc(Oc2ccccc2)cc1`: “active”; `Cc1noc(C)c1S(=O)(=O)Nc1ccc2c(c1)CC(=O)N([C@@H](C)CO)C[C@@H](C)[C@H](CN(C)S(=O)(=O)c1ccccc1)O2`: “inactive”. `OC[C@H]1CC[C@@H]2O[C@H](CCc3ccc(C#Cc4ccccc4)cc3)[C@H](n3cc(-c4ccccc4)nn3)C[C@@H]2O1`: the cytotoxicity call is “active”.

In the case of `C[C@H](O)C#Cc1ccc2c(c1)O[C@H](CN(C)C(=O)Nc1ccccc1)[C@@H](C)CN([C@H](C)CO)S2(=O)=O`, the cytotoxicity call is “inactive”. Next, `CC[C@@]1(O)C(=O)OCc2c1cc1n(c2=O)Cc2c-1nc1cc(F)c(C)c3c1c2[C@@H](N)CC3`: “active”; `CNC[C@H]1Oc2c(NS(=O)(=O)c3cn(C)cn3)cccc2C(=O)N([C@H](C)CO)C[C@H]1C`: “inactive”. Next, `C[C@H]1CN([C@@H](C)CO)C(=O)c2cc(C3=CCCCC3)cnc2O[C@H]1CN(C)C(=O)CN1CCOCC1`: “inactive”. Turning to `O=C(C[C@H]1C[C@@H]2c3cc(NS(=O)(=O)c4ccc(F)cc4)ccc3O[C@@H]2[C@H](CO)O1)NCc1cccnc1`, the cytotoxicity call is “inactive”. Next, `O=S(=O)(NCC[C@@H]1CC[C@H](NS(=O)(=O)c2cccc(Cl)c2)[C@@H](CO)O1)c1cccc(F)c1`: “inactive”; `Cc1ccc(S(=O)(=O)Nc2cccc3c2O[C@@H](CN(C)S(=O)(=O)c2cccs2)[C@@H](C)CN([C@H](C)CO)C3=O)cc1`: “inactive”. Next, `C[C@H](CO)N1C[C@H](C)[C@@H](CN(C)Cc2ccc(Oc3ccccc3)cc2)Oc2ccc(NS(=O)(=O)c3ccc(Cl)cc3)cc2C1=O`: “inactive”; `C[C@@H]1CCCCO[C@@H](CN(C)S(=O)(=O)c2cn(C)cn2)[C@@H](C)CN([C@@H](C)CO)C(=O)c2cc(NC(=O)Nc3ccc(C(F)(F)F)cc3)ccc2O1`: “inactive”.

In the case of `C[C@@H]1CN([C@H](C)CO)C(=O)c2cccc(NC(=O)c3ccc(-c4nccs4)cc3)c2O[C@@H]1CN(C)Cc1ccc2c(c1)OCO2`, the cytotoxicity call is “inactive”.

Regarding `COc1ccc(S(=O)(=O)Nc2ccc3c(c2)C(=O)N([C@H](C)CO)C[C@H](C)[C@H](CN(C)C(=O)Nc2ccc(F)cc2)OCCCC[C@H](C)O3)cc1`, the cytotoxicity call is “inactive”.
